Where “and” joins values, the source holds several entries; their conditions need not be identical. Equal values may be shown once. Where a name gives a salt, the structure may show the parent alone.
Columns and labels:
Test in all cases: cell viability relative to vehicle control; higher = less cytotoxic
Details in all cases: 10 µM
[1] = test system: K562
Method in brief: (§1)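 Screening covered the Selleck bioactive, kinase and epigenetic probe libraries, less identity-inconsistent compounds, on CRISPR-edited mutant clones and isogenic wild-type clones of four leukaemia lines. Cells, at 2000 per well in 50 µL medium, received a single 10 µM acoustically dispensed dose. After 48 h the supernatant was removed and CellTiter-Glo luminescence was read. Viability was analysed in Genedata Screener as percent of the on-plate vehicle control.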

[2] = test system: MARIMO
Method in brief: as §1

[3] = test system: MOLM14
Method in brief: as §1

[4] = test system: OCI-AML2
Method in brief: as §1

| Structure (SMILES) | cell viability ([1]; SRSF2 genotype: SRSF2 P95H/wt) | cell viability ([1]; SRSF2 genotype: SRSF2 wt/wt) [%] | cell viability ([2]; SRSF2 genotype: SRSF2 P95H/wt) [%] | cell viability ([2]; SRSF2 genotype: SRSF2 wt/wt) [%] | cell viability ([3]; SRSF2 genotype: SRSF2 P95H/wt) [%] | cell viability ([3]; SRSF2 genotype: SRSF2 wt/wt) [%] | cell viability ([4]; SRSF2 genotype: P95H/wt) [%] | cell viability ([4]; SRSF2 genotype: wt/wt) [%] |
| --- | --- | --- | --- | --- | --- | --- | --- | --- |
| CC(=O)O[C@@]12CO[C@@H]1C[C@H](O)[C@@]1(C)C(=O)[C@H](O)C3=C(C)[C@@H](OC(=O)[C@H](O)[C@@H](NC(=O)OC(C)(C)C)c4ccccc4)C[C@@](O)([C@@H](OC(=O)c4ccccc4)[C@H]21)C3(C)C [Docetaxel Trihydrate] | 24.8% and 32.4% | 32.7 | 8.87 | 5.68 | 8.57 | 4.2 | 6.94 | 13.5 |
| Cn1cc(C(=O)[C@@H]2CCc3[nH]cnc3C2)c2ccccc21 [Ramosetron Hydrochloride] | 92.3% and 92.8% | 81.9 | 91.2 | 94.8 | 96.2 | 94.1 | 92.2 | 89.9 |
| Oc1c(Cl)cc(Cl)c2cccnc12 [Chloroxine] | 62.1% and 63.6% | 66.6 | 21.6 | 14.7 | 55.5 | 63.2 | 1.78 | 3.9 |
| C[C@H]1CNCCCN1S(=O)(=O)c1cccc2cncc(F)c12 [Ripasudil (K-115)] | 104% and 103% | 108 | 101 | 106 | 74.7 | 101 | 76.7 | 82.9 |
| CC(=O)O/N=C1\C(=O)N(Cc2cc(Cl)ccc2Cl)c2ccc(Cl)cc21 | 92% and 94.5% | 85.1 | 15.6 | 91.5 | 30.4 | 90.7 | 1.27 | 9.59 |
| C[C@@H]1CC[C@@]2(OC1)O[C@H]1C[C@H]3[C@@H]4CC=C5C[C@@H](O[C@@H]6O[C@H](CO)[C@@H](O)[C@H](O)[C@H]6O[C@@H]6O[C@@H](C)[C@H](O)[C@@H](O)[C@H]6O)CC[C@]5(C)[C@H]4CC[C@]3(C)[C@@]1(O)[C@@H]2C [Polyphyllin VI] | 0.36% and 0.31% | 0.44 | 4.95 | 0.84 | 0.85 | 0.55 | 0.28 | 0.33 |
| C#C[C@]1(O)CC[C@H]2[C@@H]3CCC4=CC(=O)CC[C@@H]4[C@H]3C(=C)C[C@@]21CC [Etonogestrel] | 82.9% and 75.4% | 80.4 | 78.6 | 88.8 | 84.9 | 89.9 | 88 | 88.3 |
| O=C(NC1(c2ccccc2)CC1)c1c(CN2CCC(N3CCCCC3)CC2)c(-c2cccc(C(F)(F)F)c2)nc2cc(Br)ccc12 | 8.23% and 19.8% | 11.8 | 66.8 | 58.4 | 64.9 | 71.4 | 1.08 | 24.1 |
| OCCn1cc(-c2ccc3c(c2)CC/C3=N\O)c(-c2ccncc2)n1 | 110% | 111 | 85 | 73 | 89.8 | 94 | 94.4 | 80.8 |
| CCN(CC)Cc1cc(Nc2ccnc3cc(Cl)ccc23)ccc1O [Amodiaquine hydrochloride] | 80.3% and 76.8% | 74 | 61 | 67.4 | 40.2 | 31.1 | 39 | 33.4 |
| CNC(=O)c1cc(Oc2ccc3nc(N[C@@H]4CCCC[C@H]4O)sc3c2)ccn1 | 87.4% and 93.2% | 89.4 | 100 | 99.1 | 89.2 | 99.5 | 90 | 83.2 |
| CCOC(=O)OC(C)OC1=C(C(=O)Nc2ccccn2)N(C)S(=O)(=O)c2ccccc21 (stereo not drawn) [Ampiroxicam] | 96.8% and 104% | 92.4 | 101 | 95.9 | 93 | 95.9 | 104 | 96 |
| C=C[C@@H]1C[C@]1(NC(=O)[C@@H]1C[C@@H](Oc2ncc(OC)c3ccc(Cl)cc23)CN1C(=O)[C@@H](NC(=O)OC(C)(C)C)C(C)(C)C)C(=O)NS(=O)(=O)C1CC1 [Asunaprevir] | 88.6% and 75.8% | 78.8 | 103 | 109 | 96.3 | 97.9 | 108 | 110 |
| CCNC(=O)Nc1ccc(-c2nc3c(c(N4CCOC[C@@H]4C)n2)CCN(C2COC2)C3)cc1 | 40.5% and 42.9% | 39.5 | 61.5 | 53.6 | 37.4 | 28.8 | 36.3 | 33.7 |
| COC(=O)C1=C(C)NC(C)=C(C(=O)OCCN(C)Cc2ccccc2)C1c1cccc([N+](=O)[O-])c1 (stereo not drawn) [Nicardipine HCl] | 79.8% and 89.1% | 80.5 | 81.8 | 91.3 | 87.9 | 81.1 | 85.8 | 85 |
| O=C([O-])[O-].[Li+].[Li+] [Lithium carbonate] | 111% and 113% | 108 | 99.6 | 112 | 105 | 108 | 117 | 96.9 |

| Structure (SMILES) | cell viability ([1]; SRSF2 genotype: SRSF2 P95H/wt) | cell viability ([1]; SRSF2 genotype: SRSF2 wt/wt) [%] | cell viability ([2]; SRSF2 genotype: SRSF2 P95H/wt) [%] | cell viability ([2]; SRSF2 genotype: SRSF2 wt/wt) [%] | cell viability ([3]; SRSF2 genotype: SRSF2 P95H/wt) [%] | cell viability ([3]; SRSF2 genotype: SRSF2 wt/wt) [%] | cell viability ([4]; SRSF2 genotype: P95H/wt) [%] | cell viability ([4]; SRSF2 genotype: wt/wt) [%] |
| --- | --- | --- | --- | --- | --- | --- | --- | --- |
| NC1(Cc2ccc(Cl)cc2)CCN(c2ncnc3[nH]ccc23)CC1 | 55.4% and 60.1% | 50.8 | 36.5 | 35.1 | 17.7 | 17 | 35.3 | 30.9 |
| CCOC(=O)c1[nH]c2cc(Cl)ccc2c1C(C(=O)NC(C)(C)C)N(C=O)Cc1ccc(Cl)cc1 (stereo not drawn) | 78.9% and 75.1% | 75.3 | 68.1 | 74.4 | 44.1 | 57.5 | 77.3 | 64.2 |
| CS(=O)(=O)c1cccc(C[C@H](NC(=O)c2c(Cl)cc3c(c2Cl)CCN(C(=O)c2ccc4ccoc4c2)C3)C(=O)O)c1 [Lifitegrast] | 96.8% and 97% | 90.3 | 90.5 | 102 | 93.7 | 96.6 | 92.2 | 94.9 |
| CC(C)[C@H](O)C(=O)N[C@@H](C)C(=O)N[C@@H]1C(=O)N(C)CCc2ccccc21 | 106% and 107% | 106 | 96 | 107 | 109 | 105 | 101 | 111 |
| CN(C)CCc1c[nH]c2ccc(Cn3cncn3)cc12 [Rizatriptan Benzoate (Maxalt)] | 86.7% and 84.6% | 84.2 | 76.2 | 82.7 | 86.7 | 85.6 | 92.7 | 83.5 |
| COc1nc2ccc(Br)cc2cc1[C@@H](c1ccccc1)[C@@](O)(CCN(C)C)c1cccc2ccccc12 [Bedaquiline fumarate] | 55% and 58.7% | 74.9 | 63.9 | 55.5 | 41.6 | 54.7 | 24.1 | 21.3 |
| O=C(NC(NC(=S)Nc1ccc(F)c([N+](=O)[O-])c1)C(Cl)(Cl)Cl)C(c1ccccc1)c1ccccc1 (stereo not drawn) | 6.8% and 10.6% | 17.6 | 35.5 | 30.2 | 1.5 | 4.68 | 1.61 | 4.06 |
| C=C1C[C@@]23CC[C@H]4[C@@](C)(CCC[C@@]4(C)C(=O)O[C@@H]4O[C@H](CO)[C@@H](O)[C@H](O)[C@H]4O)[C@@H]2CC[C@]1(O[C@@H]1O[C@H](CO)[C@@H](O)[C@H](O)[C@H]1O)C3 [Rubusoside] | 100% and 97.7% | 101 | 110 | 104 | 104 | 103 | 104 | 114 |
| CC(C)(C)C1CCC(CC2=C(O)c3ccccc3C(=O)C2=O)CC1 (stereo not drawn) [Buparvaquone] | 76.6% and 81.5% | 77 | 84.1 | 101 | 63.2 | 42.9 | 80.4 | 75.3 |
| C[C@]12CC[C@@H]3c4ccc(O)cc4CC[C@H]3[C@@H]1CC[C@@H]2OC(=O)CCC1CCCC1 [Estradiol Cypionate] | 91.5% and 90.9% | 91.3 | 86.9 | 81.6 | 75 | 84.1 | 55.4 | 53.1 |
| CC(C)CC(CC(=O)NO)C(=O)N[C@@H](Cc1ccc2ccccc2c1)C(=O)N[C@@H](C)C(=O)NCCN (stereo partly drawn) | 105% | 110 | 112 | 109 | 99.1 | 104 | 110 | 106 |
| CCn1c2ccccc2c2cc(CNCc3ccccc3OC)ccc21 [HLCL-61 hydrochloride] | 81.8% and 88% | 84.8 | 73.9 | 84.8 | 75 | 88.9 | 65.8 | 76.6 |
| CC1Cc2ccccc2N1NC(=O)c1ccc(Cl)c(S(N)(=O)=O)c1 (stereo not drawn) [Indapamide (Lozol)] | 108% and 105% | 103 | 106 | 105 | 106 | 106 | 114 | 104 |
| Cc1nnc(SCC2=C(C(=O)O)N3C(=O)[C@@H](NC(=O)Cn4cc(Cl)c(=O)c(Cl)c4)[C@H]3SC2)s1 [Cefazedone] | 102% and 107% | 108 | 106 | 111 | 106 | 106 | 121 | 102 |
| CC1(C)O[C@H]1COc1c2ccoc2cc2oc(=O)ccc12 [Oxypeucedanin] | 93.6% and 100% | 97.6 | 92.1 | 93.2 | 93.6 | 101 | 81.9 | 93.4 |

— the supplement of paper PMC10981050
